Here are results for one sequence from PMC7862700, “An all-to-all approach to the identification of sequence-specific readers for epigenetic DNA modifications on cytosine”.

Common to all, as to assay: DAPPL (digital affinity profiling via proximity ligation, sequencing); 10 mM Tris-HCl pH 7.5, 50 mM NaCl, 1 mM DTT, 4% glycerol, room temperature, 30 min; GST-TFs on glutathione beads, 16-mer random dsDNA library, 0.1% formaldehyde crosslink after washing; high values mean tight binding
One assay deals with T1, FEV (Homo sapiens, UniProt Q99581 1-238).
T1 sequence: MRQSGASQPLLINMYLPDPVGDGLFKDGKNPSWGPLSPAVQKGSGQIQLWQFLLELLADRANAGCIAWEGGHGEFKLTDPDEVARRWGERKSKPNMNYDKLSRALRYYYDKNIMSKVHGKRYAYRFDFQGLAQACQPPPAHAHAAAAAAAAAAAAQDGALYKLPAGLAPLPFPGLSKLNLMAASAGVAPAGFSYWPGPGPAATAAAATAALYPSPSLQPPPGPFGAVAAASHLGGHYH
As to conditions: protein: recombinant; tags: N-terminal GST; dsDNA, one strand shown. The method, boiled down:
(§1)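 Binding signal is each hexamer's read frequency for a factor divided by its frequency in the tag-only sample. The factors were GST-fused human transcription factors from yeast, captured on glutathione beads, DNA-barcoded and pooled with that sample. Pools were incubated with 200 nmole of a random double-stranded 16-mer DNA library in Tris/NaCl/DTT/glycerol buffer at room temperature for 30 min, then washed, crosslinked with 0.1% formaldehyde, proximity-ligated with BsaI/T4 ligase (1 h, 37 °C), PCR-amplified and sequenced on an Illumina NextSeq500.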

Another assay concerns the target ETV5 (Homo sapiens, UniProt P41161 1-510). To be noted: protein: recombinant; tags: N-terminal GST; dsDNA, one strand shown. In short, it runs like this: as §1
Another assay has as its target HSF1 (Homo sapiens, UniProt Q00613 1-529). As to conditions: protein: recombinant; tags: N-terminal GST; chain copies: 3; dsDNA, one strand shown. The method, boiled down: as §1
A further assay concerns the target T2, SPIC (Homo sapiens, UniProt Q8N5J4 1-248).
T2 sequence: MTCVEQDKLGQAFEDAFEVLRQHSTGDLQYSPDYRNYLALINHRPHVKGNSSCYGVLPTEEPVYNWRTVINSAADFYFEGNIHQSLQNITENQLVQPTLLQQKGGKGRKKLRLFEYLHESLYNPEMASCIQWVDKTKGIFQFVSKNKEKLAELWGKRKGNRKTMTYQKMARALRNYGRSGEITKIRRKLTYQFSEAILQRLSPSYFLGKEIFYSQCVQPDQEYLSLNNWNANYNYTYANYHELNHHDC
To be noted: protein: recombinant; tags: N-terminal GST; dsDNA, one strand shown. In short, it runs like this:
as §1

The target in another assay is ELF4 (Homo sapiens, UniProt Q99607 1-663). To be noted: protein: recombinant; tags: N-terminal GST; dsDNA, one strand shown. In short, it runs like this:
as §1

The target in the next assay is T3, ELK4 (Homo sapiens, UniProt P28324-2 1-405).
T3 sequence: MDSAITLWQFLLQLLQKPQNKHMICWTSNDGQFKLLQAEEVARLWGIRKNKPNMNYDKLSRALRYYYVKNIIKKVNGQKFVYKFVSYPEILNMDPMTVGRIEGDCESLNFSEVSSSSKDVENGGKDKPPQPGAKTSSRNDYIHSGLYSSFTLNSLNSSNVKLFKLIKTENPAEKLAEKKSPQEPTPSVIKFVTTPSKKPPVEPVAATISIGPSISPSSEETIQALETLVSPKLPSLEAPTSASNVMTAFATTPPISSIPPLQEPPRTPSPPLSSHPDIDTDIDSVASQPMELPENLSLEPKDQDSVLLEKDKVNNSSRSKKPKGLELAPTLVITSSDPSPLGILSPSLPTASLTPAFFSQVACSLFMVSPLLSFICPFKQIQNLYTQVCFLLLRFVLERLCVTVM
To be noted: protein: recombinant; tags: N-terminal GST; dsDNA, one strand shown. In short, it runs like this:
as §1

In a further assay the target is T4, ETV2 (Homo sapiens, UniProt O00321 1-342).
T4 sequence: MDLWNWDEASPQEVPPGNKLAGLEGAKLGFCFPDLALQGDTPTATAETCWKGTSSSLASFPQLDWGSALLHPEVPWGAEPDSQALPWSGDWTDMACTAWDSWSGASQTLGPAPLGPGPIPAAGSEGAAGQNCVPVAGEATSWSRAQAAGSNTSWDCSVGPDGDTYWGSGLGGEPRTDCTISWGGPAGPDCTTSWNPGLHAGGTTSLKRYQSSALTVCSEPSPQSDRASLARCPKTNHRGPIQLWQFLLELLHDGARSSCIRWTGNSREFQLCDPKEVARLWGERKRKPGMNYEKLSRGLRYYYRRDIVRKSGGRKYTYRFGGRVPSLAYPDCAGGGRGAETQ
To be noted: protein: recombinant; tags: N-terminal GST; dsDNA, one strand shown. In short, it runs like this: as §1

The target in another assay is T5, ELF3 (Homo sapiens, UniProt P78545 1-371).
T5 sequence: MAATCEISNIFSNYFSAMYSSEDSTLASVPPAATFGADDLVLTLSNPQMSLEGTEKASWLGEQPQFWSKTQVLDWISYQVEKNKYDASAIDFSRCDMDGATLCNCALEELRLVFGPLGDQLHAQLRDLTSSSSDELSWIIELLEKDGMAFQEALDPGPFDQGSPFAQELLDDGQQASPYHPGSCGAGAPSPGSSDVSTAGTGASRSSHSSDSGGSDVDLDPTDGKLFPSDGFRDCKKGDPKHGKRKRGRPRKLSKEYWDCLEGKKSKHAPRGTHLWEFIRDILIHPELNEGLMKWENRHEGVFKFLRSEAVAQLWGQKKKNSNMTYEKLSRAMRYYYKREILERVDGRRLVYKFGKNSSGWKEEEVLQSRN
To be noted: protein: recombinant; tags: N-terminal GST; dsDNA, one strand shown. The method, boiled down: as §1

The next assay has as its target CRX (Homo sapiens, UniProt O43186 1-299). As to conditions: protein: recombinant; tags: N-terminal GST; dsDNA, one strand shown. In short, it runs like this: as §1
A further assay has as its target ETV1 (Homo sapiens, UniProt P50549 1-477). As to conditions: protein: recombinant; tags: N-terminal GST; dsDNA, one strand shown. The method, boiled down: as §1
Another assay deals with T6, ERF (Homo sapiens, UniProt P50548 1-548).
T6 sequence: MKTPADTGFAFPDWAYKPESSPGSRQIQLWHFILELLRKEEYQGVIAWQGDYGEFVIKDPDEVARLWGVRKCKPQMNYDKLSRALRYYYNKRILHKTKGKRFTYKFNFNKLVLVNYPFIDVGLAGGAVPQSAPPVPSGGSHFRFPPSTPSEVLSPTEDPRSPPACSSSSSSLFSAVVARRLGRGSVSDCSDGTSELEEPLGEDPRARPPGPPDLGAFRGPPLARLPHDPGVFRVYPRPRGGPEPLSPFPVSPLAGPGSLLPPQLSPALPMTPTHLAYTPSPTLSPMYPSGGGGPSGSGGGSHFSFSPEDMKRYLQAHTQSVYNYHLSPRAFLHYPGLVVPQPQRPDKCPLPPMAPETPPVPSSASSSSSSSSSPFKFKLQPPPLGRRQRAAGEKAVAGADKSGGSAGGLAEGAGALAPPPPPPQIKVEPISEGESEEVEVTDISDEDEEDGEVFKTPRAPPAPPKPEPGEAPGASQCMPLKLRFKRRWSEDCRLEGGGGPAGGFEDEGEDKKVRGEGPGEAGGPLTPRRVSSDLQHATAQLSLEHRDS
To be noted: protein: recombinant; tags: N-terminal GST; dsDNA, one strand shown. In short, it runs like this:
as §1

For a further assay, the target named is T7, ETV3L (Homo sapiens, UniProt Q6ZN32 1-361).
T7 sequence: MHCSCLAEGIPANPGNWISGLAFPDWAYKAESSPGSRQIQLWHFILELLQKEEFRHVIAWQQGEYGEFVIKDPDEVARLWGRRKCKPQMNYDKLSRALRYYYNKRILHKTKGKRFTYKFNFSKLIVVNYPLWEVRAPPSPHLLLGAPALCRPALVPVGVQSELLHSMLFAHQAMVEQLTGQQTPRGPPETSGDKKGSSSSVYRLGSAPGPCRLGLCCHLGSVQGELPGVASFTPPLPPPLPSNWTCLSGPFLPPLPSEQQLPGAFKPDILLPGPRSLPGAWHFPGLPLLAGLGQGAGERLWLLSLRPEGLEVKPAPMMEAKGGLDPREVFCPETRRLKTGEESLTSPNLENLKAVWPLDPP
As to conditions: protein: recombinant; tags: N-terminal GST; dsDNA, one strand shown. In short, it runs like this: as §1

For a further assay, the target named is T8, ETS2 (Homo sapiens, UniProt P15036 1-469).
T8 sequence: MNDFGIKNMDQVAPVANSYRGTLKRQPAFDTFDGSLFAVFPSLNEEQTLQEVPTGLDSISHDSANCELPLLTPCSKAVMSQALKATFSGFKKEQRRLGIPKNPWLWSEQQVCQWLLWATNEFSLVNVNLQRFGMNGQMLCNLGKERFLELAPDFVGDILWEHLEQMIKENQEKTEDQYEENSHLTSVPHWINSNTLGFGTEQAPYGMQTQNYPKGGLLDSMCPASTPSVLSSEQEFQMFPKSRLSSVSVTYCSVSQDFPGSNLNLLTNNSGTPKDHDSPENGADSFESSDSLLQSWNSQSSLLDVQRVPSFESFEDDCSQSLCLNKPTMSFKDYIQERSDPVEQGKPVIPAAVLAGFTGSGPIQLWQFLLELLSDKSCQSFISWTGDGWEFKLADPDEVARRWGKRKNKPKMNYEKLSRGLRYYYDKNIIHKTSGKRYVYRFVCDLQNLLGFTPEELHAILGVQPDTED
To be noted: protein: recombinant; tags: N-terminal GST; dsDNA, one strand shown. The method, boiled down:
as §1

Another assay addresses T9, SPDEF (Homo sapiens, UniProt O95238 1-335).
T9 sequence: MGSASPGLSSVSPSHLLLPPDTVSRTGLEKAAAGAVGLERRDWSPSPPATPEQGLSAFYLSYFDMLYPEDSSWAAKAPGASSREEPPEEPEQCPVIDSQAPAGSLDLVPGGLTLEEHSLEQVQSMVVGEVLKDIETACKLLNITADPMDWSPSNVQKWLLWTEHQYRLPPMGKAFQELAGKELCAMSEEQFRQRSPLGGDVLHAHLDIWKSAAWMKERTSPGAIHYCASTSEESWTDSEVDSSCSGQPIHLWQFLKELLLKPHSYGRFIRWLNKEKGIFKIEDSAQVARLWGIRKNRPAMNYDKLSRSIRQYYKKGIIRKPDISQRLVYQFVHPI
To be noted: protein: recombinant; tags: N-terminal GST; dsDNA, one strand shown. The method, boiled down:
as §1

The next assay deals with T10, ETV7 (Homo sapiens, UniProt Q9Y603 1-341).
T10 sequence: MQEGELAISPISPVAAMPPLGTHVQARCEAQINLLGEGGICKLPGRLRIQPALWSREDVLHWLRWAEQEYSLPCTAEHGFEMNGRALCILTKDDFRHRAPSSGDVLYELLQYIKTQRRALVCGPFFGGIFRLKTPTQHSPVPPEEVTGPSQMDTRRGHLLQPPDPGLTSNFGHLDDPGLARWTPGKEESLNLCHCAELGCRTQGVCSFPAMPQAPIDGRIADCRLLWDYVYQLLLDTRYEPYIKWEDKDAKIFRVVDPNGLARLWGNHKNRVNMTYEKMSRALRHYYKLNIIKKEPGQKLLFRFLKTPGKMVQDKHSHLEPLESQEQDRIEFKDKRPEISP
As to conditions: protein: recombinant; tags: N-terminal GST; dsDNA, one strand shown. The method, boiled down:
as §1

The target in a further assay is T11, ELF5 (Homo sapiens, UniProt Q9UKW6-2 1-255).
T11 sequence: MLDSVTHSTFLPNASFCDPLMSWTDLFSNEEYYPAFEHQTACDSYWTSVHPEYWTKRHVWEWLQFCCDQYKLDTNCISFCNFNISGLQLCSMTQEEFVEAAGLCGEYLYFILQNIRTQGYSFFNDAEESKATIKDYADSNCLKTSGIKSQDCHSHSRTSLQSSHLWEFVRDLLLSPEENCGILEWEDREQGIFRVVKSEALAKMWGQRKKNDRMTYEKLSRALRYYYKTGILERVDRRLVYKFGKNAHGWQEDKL
To be noted: protein: recombinant; tags: N-terminal GST; dsDNA, one strand shown. In short, it runs like this: as §1

The target in a further assay is T12, ETV3 (Homo sapiens, UniProt P41162-2 1-143).
T12 sequence: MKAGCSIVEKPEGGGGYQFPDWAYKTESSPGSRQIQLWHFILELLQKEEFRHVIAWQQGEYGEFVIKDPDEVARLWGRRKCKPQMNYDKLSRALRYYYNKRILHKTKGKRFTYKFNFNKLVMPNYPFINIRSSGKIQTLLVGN
To be noted: protein: recombinant; tags: N-terminal GST; dsDNA, one strand shown. The method, boiled down:
as §1

Another assay addresses ETV6 (Homo sapiens, UniProt P41212 1-452). To be noted: protein: recombinant; tags: N-terminal GST; dsDNA, one strand shown. In short, it runs like this: as §1

Sequence of ETV6 (P41212 whole entry): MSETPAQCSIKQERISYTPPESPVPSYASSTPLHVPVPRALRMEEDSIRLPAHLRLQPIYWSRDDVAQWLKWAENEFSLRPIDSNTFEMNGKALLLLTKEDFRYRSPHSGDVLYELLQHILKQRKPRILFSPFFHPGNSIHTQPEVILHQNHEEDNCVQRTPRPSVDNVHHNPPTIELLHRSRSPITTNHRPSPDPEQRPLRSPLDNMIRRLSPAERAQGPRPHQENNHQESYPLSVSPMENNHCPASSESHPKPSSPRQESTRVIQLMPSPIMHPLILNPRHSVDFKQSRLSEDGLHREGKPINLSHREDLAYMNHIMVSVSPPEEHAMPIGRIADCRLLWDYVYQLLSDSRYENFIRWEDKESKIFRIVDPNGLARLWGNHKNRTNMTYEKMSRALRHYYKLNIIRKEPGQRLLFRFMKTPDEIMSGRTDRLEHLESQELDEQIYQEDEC
Sequence of HSF1 (Q00613 whole entry): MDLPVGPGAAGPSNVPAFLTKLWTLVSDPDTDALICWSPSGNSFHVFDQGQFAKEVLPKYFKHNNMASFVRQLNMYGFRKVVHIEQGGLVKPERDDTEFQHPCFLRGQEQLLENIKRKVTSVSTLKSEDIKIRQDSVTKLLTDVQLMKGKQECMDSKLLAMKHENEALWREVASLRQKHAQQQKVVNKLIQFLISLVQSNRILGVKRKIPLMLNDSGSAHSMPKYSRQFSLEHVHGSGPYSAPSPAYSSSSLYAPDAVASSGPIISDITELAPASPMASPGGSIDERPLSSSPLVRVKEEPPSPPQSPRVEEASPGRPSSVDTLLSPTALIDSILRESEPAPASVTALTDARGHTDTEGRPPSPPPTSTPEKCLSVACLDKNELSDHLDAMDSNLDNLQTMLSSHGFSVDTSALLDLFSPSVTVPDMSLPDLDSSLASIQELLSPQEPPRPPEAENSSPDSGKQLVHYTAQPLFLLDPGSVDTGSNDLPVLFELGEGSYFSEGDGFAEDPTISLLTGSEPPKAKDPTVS
Sequence of ETV5 (P41161 whole entry): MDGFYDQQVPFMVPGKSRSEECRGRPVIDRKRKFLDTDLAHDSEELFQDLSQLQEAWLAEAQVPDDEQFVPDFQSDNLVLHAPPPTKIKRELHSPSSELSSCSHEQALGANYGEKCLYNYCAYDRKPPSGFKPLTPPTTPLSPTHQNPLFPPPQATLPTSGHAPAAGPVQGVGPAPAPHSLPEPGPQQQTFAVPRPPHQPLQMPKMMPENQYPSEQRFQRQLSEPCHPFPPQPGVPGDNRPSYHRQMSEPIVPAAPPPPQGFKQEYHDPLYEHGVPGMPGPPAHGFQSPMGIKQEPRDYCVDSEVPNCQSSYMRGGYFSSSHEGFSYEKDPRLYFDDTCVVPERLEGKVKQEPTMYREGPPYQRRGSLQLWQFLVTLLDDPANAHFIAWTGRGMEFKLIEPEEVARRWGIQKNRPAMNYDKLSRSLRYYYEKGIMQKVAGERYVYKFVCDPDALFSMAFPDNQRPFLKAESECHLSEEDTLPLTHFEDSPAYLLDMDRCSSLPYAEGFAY
Sequence of ELF4 (Q99607 whole entry): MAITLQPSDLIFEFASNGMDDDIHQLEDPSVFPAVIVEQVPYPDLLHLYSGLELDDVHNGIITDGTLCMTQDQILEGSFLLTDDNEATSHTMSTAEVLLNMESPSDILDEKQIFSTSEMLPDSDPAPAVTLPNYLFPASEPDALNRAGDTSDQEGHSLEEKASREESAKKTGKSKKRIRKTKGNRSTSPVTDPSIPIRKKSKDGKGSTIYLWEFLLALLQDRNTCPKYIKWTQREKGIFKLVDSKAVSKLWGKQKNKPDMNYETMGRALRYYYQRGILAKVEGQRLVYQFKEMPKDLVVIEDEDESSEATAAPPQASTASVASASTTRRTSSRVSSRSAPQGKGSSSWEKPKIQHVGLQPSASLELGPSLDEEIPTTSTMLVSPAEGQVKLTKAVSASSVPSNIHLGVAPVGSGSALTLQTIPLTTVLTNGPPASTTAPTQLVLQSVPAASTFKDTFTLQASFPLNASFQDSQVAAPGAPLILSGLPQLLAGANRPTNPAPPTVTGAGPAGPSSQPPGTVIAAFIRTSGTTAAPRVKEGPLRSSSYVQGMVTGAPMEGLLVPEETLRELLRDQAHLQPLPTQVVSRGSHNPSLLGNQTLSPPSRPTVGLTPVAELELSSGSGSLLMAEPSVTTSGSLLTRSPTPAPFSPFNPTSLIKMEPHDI
Sequence of CRX (O43186 whole entry): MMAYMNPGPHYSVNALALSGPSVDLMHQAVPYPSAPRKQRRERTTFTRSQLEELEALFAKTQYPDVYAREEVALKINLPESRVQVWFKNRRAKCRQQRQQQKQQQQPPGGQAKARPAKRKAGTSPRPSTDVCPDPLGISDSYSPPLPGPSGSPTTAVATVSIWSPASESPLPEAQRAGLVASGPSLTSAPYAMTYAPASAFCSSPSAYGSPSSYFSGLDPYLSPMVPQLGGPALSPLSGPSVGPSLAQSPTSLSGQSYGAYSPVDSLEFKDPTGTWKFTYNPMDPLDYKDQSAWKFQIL
Sequence of ETV1 (P50549 whole entry): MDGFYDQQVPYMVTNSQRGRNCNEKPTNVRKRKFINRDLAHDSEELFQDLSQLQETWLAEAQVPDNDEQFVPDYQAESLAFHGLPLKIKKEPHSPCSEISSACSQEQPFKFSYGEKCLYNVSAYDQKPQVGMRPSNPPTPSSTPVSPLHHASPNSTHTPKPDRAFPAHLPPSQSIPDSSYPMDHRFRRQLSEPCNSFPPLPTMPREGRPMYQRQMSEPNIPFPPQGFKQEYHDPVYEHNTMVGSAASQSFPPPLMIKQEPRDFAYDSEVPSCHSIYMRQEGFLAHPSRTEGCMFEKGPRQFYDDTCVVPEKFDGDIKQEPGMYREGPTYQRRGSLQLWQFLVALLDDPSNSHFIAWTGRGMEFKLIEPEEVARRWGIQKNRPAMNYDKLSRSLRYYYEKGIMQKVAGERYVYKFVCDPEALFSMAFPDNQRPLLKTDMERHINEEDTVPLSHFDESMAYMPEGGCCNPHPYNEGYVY

In the case of TAGATG, the binding signal is 1.22 fold enrichment (6-mer frequency, TF over GST control) with FEV; 1.22 fold enrichment (6-mer frequency, TF over GST control) with ETV5; 1.66 fold enrichment (6-mer frequency, TF over GST control) with HSF1; 1.57 fold enrichment (6-mer frequency, TF over GST control) in the assay with SPIC; 1.18 fold enrichment (6-mer frequency, TF over GST control) with ELF4; 1.3 fold enrichment (6-mer frequency, TF over GST control) in the assay with ELK4. The binding signal was 1.37 fold enrichment (6-mer frequency, TF over GST control) with ETV2; 1.32 fold enrichment (6-mer frequency, TF over GST control) in the assay with ELF3; 1.52 fold enrichment (6-mer frequency, TF over GST control) with CRX; 1.15 fold enrichment (6-mer frequency, TF over GST control) with ETV1; 1.54 fold enrichment (6-mer frequency, TF over GST control) with ERF; 1.36 fold enrichment (6-mer frequency, TF over GST control) with ETV3L. In addition, the binding signal with ETS2 was 1.3 fold enrichment (6-mer frequency, TF over GST control); with SPDEF it was 1.35 fold enrichment (6-mer frequency, TF over GST control); in the assay with ETV7, 1.33 fold enrichment (6-mer frequency, TF over GST control); with ELF5 it was 1.27 fold enrichment (6-mer frequency, TF over GST control); in the assay with ETV3 it was 1.22 fold enrichment (6-mer frequency, TF over GST control); with ETV6 it was 1.24 fold enrichment (6-mer frequency, TF over GST control).
